In PubChem BioAssay (Tox21):
Records with an inconclusive call do not appear. A call without a number means that no potency is given here. The source made the active and inactive calls. Calls follow the shape of the dose curve; as a rule, active = well fitted cell-killing curve with a large enough effect in the repeat runs; inconclusive = weak or mixed curves, or effect the other way; inactive = flat fitted curve, though single readings scatter.

Tests used:
[1] = cAMP Responsive Elements (CRE) small molecule antagonists, cell-based qHTS assay: qHTS cell viability counter screen (AID 2060913); also: nearly all actives have a fitted effect of over 40% in size
Method in brief: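 CRE-bla HEK293T cells were seeded in assay medium with 10% dialyzed FBS, incubated 18 hrs at 37 C, then exposed to compounds plus 0.25 uM final NKH477 for 3 hrs. Viability was read by CellTiter-Glo luminescence after 30 min, in the same wells.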

[2] = cAMP Responsive Elements (CRE) small molecule agonists, cell-based qHTS assay: qHTS cell viability counter screen (AID 2060914);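 also: viability read after 3 h of compound exposure; nearly all actives have a fitted effect of over 50% in size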
Method in brief: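 HEK 293T CRE-bla; DMEM + 10% dialyzed FBS, 25 mM HEPES; 18 h pre-incubation; compound 3 h, 37 °C/5% CO2; CellTiter-Glo added after reporter read; luminescence after 30 min RT.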
Potency is read from the fitted curve at half-maximal effect.

Structure (SMILES)	Potency [1]	Potency [2]
O=C1C(Cl)C(CCl)CN1c1cccc(C(F)(F)F)c1 (centres undefined)	inactive	inactive
O=c1[nH]oc2c1CCNC2	inactive	inactive
CNN	inactive	inactive
ClCc1ccccc1CCl	inactive	inactive
Clc1ccc(CO/N=C(\Cn2ccnc2)c2ccc(Cl)cc2Cl)c(Cl)c1	inactive	inactive
O=P(Oc1ccccc1)(Oc1ccccc1)Oc1ccccc1	inactive	inactive
O=NN(c1ccccc1)c1ccccc1	inactive	inactive
C[C@H]1CC[C@@H]2[C@@H](C)[C@H]3[C@H](C[C@H]4[C@@H]5CC=C6CC(O[C@@H]7O[C@H](CO)[C@H](O)[C@H](O[C@@H]8O[C@H](CO)[C@@H](O)[C@H](O)[C@H]8O)[C@H]7O[C@H]7O[C@@H](C)[C@H](O)[C@@H](O)[C@H]7O)CC[C@]6(C)[C@H]5CC[C@]34C)N2C1 (some centres undefined)	inactive	inactive
COP(=S)(OC)Oc1ccc([N+](=O)[O-])cc1	inactive	inactive
ClC(Cl)C(Cl)(Cl)Cl	inactive	inactive
CC(NC(C)(C)C)C(=O)c1cccc(Cl)c1 (centres undefined)	inactive	inactive
CC1NCCOC1c1ccccc1 (centres undefined)	inactive	inactive
BrCC(Br)C1CCC(Br)C(Br)C1 (centres undefined)	inactive	inactive
[CH3][Sn]([CH3])([Cl])[Cl]	inactive	inactive
CCCN(CCC)C(=O)Cc1c(-c2ccc(Cl)cc2)nc2ccc(Cl)cn12	inactive	inactive
COC(=O)N(C(=O)N1COC2(C(=O)OC)Cc3cc(Cl)ccc3C2=N1)c1ccc(OC(F)(F)F)cc1 (centres undefined)	inactive	inactive
Clc1ccc(C(Cl)(Cl)Cl)cc1	inactive	inactive
C#CCOC(=O)/C=C(C)/C=C/CC(C)CCCC(C)C (centres undefined)	inactive	inactive
CC1CN1P(=O)(N1CC1C)N1CC1C (centres undefined)	inactive	inactive
[P]#[In]	inactive	inactive
COC(=O)c1c(C(F)F)nc(C(F)(F)F)c(C2=NCCS2)c1CC(C)C	inactive	inactive
COP(=S)(OC)Oc1ccc(Sc2ccc(OP(=S)(OC)OC)cc2)cc1	inactive	inactive
CNC(=O)Oc1cccc2ccccc12	inactive	inactive
CC(C)CP(=S)(S)CC(C)C	inactive	inactive

Structure (SMILES)	Potency [1]	Potency [2]
Cc1ccc(N)cc1N	inactive	inactive
CCNc1nc(NC(C)C)nc(SC)n1	inactive	inactive
Cc1cc(Cl)ccc1O[C@H](C)C(=O)O	inactive	inactive
CCCCN(CCCC)C(=S)[S-].CCCCN(CCCC)C(=S)[S-].[Zn+2]	inactive	inactive
C[C@]12CC[C@H]3[C@@H](CC=C4C[C@@H](O)CC[C@@]43C)[C@@H]1CC[C@@H]2O	inactive	inactive
CN(C)[C@@H]1C(=O)C(C(N)=O)=C(O)[C@@]2(O)C(=O)C3=C(O)c4c(O)ccc(Cl)c4[C@@](C)(O)[C@H]3C[C@@H]12	inactive	inactive
CCC(=O)C(CC(C)N(C)C)(c1ccccc1)c1ccccc1 (centres undefined)	inactive	inactive
c1ccc(-c2cccc(-c3ccccc3)c2)cc1	inactive	inactive
CCCCCCCC(=O)Cl	inactive	inactive
c1ccc2c(c1)Nc1ccccc1S2	inactive	inactive
O=S(=O)(O)C(F)(F)C(F)(F)C(F)(F)C(F)(F)C(F)(F)C(F)(F)C(F)(F)C(F)(F)F	inactive	inactive
CCN(CC)Cc1nccn1-c1ccc([N+](=O)[O-])cc1C(=O)c1ccccc1Cl	inactive	inactive
O=C(Nc1ccccc1)c1ccccc1I	inactive	inactive
O=c1oc2ccccc2c(O)c1Cc1c(O)c2ccccc2oc1=O	inactive	inactive
[N-]=[N+]=CC(=O)OC[C@H](N)C(=O)O	inactive	inactive
O=C(O)COc1nc(Cl)c(Cl)cc1Cl	inactive	inactive
Cc1ccc2cc(C)ccc2c1	inactive	inactive
ClC(Cl)=C(Cl)C(Cl)=C(Cl)Cl	inactive	inactive
Cc1cc(C)nc(Nc2ccccc2)n1	inactive	inactive
Cc1ccccc1[N+](=O)[O-]	inactive	inactive
CC(C)CON=O	inactive	inactive
CCN(CC)CCOC(=O)C(O)(c1ccccc1)c1ccccc1	inactive	inactive
ClCc1cccc(Cl)c1	inactive	inactive
CC(C)N(Cc1ccccc1)C(=O)C(C)(C)C	inactive	inactive

Structure (SMILES)	Potency [1]	Potency [2]
O=S(=O)(Oc1ccc(Cl)cc1)c1ccc(Cl)cc1	inactive	inactive
C1=Cc2cccc3cccc1c23	inactive	inactive
O=[N+]([O-])c1ccc(CCl)cc1	inactive	inactive
NCc1cccnc1	inactive	inactive
C=C(C)C#N	inactive	inactive
CCCCC1C(=O)NC(=O)N(C2CCCCC2)C1=O (centres undefined)	inactive	inactive
CN(C)c1ccc(N=Nc2ccccc2)cc1	inactive	inactive
CCOP(=O)(CN(CCO)CCO)OCC	inactive	inactive
CC(C)CC(C)Nc1ccc(Nc2ccccc2)cc1 (centres undefined)	inactive	inactive
CN(C)c1ccc(N(C)C)cc1	inactive	inactive
CNC(C)Cc1ccccc1OC (centres undefined)	inactive	inactive
O=c1[nH]c(Cl)c(Cl)cc1Cl	inactive	inactive
O=C(Cc1ccccc1)c1ccccc1	inactive	inactive
CCC(Br)(CC)C(=O)NC(N)=O	inactive	inactive
C#CCC1=C(C)C(OC(=O)C2C(C=C(C)C)C2(C)C)CC1=O (centres undefined)	inactive	inactive
C=C1CC[C@@]2(O)[C@H]3Cc4ccc(O)c5c4[C@@]2(CCN3CC2CC2)[C@H]1O5	inactive	inactive
O=C(CCCN1CCC(n2c(=O)[nH]c3ccccc32)CC1)c1ccc(F)cc1	inactive	inactive
OCCCCO	inactive	inactive
CCOP(=S)(OCC)SCS(=O)(=O)C(C)(C)C	inactive	inactive
CC(=[OH+])/C=C(/C)[O-].CC(=[OH+])/C=C(\C)[O-].CC(=[OH+])/C=C(\C)[O-].[Al]	inactive	inactive
CNC(=O)O/N=C(/CSC)C(C)(C)C	inactive	inactive
Oc1ccc(C2(c3ccc(O)cc3)CCCCC2)cc1	inactive	inactive
COP(=S)(OC)Oc1nc(Cl)c(Cl)cc1Cl	inactive	inactive
Nc1ccc(Cl)cc1	inactive	inactive

Structure (SMILES)	Potency [1]	Potency [2]
Cc1cccc(N=Nc2ccc(N(C)C)cc2)c1	inactive	inactive
Nc1ccncc1	inactive	inactive
COC(=O)C1=CCCN(C)C1	inactive	inactive
CCCC[N+]1(C)CCCC1 (tested in a mixture with another compound)	inactive	inactive
COC(C)(C)C	inactive	inactive
O=C1CCCCC1Cl (centres undefined)	inactive	inactive
O=c1[nH]c2ccccc2n1C1CCNCC1	inactive	0.266 µM (active)
CCOC(=O)COc1ccc(Cl)cc1Cl	inactive	inactive
FC(F)(F)c1ccc(Cl)cc1	inactive	inactive
ClCC1CO1 (centres undefined)	inactive	inactive
CCN1CCCC1CNC(=O)C(O)(c1ccccc1)c1ccccc1 (centres undefined)	inactive	inactive
C(COCC1CO1)OCC1CO1 (centres undefined)	inactive	inactive
N[C@@H]1C[C@H]1c1ccccc1	inactive	inactive
CC(C)(c1cc(Cl)c(O)c(Cl)c1)c1cc(Cl)c(O)c(Cl)c1	inactive	inactive
C=CC#N	inactive	inactive
CCCC1COC(Cn2cncn2)(c2ccc(Cl)cc2Cl)O1 (centres undefined)	inactive	inactive
N#CCCCCC#N	inactive	inactive
C=CCc1ccc(OC)cc1	inactive	inactive
CC(C)CCCCCCCOP(=O)(Oc1ccccc1)Oc1ccccc1	inactive	inactive
COP(=S)(OC)SCn1nnc2ccccc2c1=O	inactive	inactive
NC(=O)CF	inactive	inactive
CN1CCc2cc(Cl)c(O)cc2[C@H]2c3ccccc3CC[C@@H]21	inactive	inactive
CCOC(=O)C1OC1(C)c1ccccc1 (centres undefined)	inactive	inactive
C=CC(=O)OCC	inactive	inactive

Structure (SMILES)	Potency [1]	Potency [2]
CCCC1CCCCN1 (centres undefined)	inactive	inactive
CCN(CC)C(=O)SCc1ccc(Cl)cc1	inactive	inactive
CCC[CH2][Sn]([CH2]CCC)([CH2]CCC)[O]C(=O)c1ccccc1	5.7 µM (active)	5.45 µM (active)
CCOP(=S)(OCC)SCSC(C)(C)C	inactive	inactive
CC1=C2[C@H]3OC(=O)[C@@H](C)[C@@H]3CC[C@@]2(C)C=CC1=O	inactive	inactive
CC(C)=CCN1CC[C@@]2(C)c3cc(O)ccc3C[C@@H]1[C@@H]2C	inactive	inactive
COc1ccc2c(C(=O)c3ccc(Cl)cc3)c(C)n(CC(=O)O)c2c1	inactive	inactive
Brc1ccc(Br)cc1	inactive	inactive
O=NN(CCO)CCO	inactive	inactive
CC(C)(C)c1ccc(CCOc2ncnc3ccccc23)cc1	inactive	inactive
NC1=NC(=O)C(c2ccccc2)O1 (centres undefined)	inactive	inactive
NCC1(CC(=O)O)CCCCC1	inactive	inactive
CCCCC(CC)COP(=O)(Oc1ccccc1)Oc1ccccc1 (centres undefined)	inactive	inactive
CCOP(=S)(OCC)SCSCC	inactive	inactive
C=CCc1ccc2c(c1)OCO2	inactive	inactive
CC(C)(CCl)C(=O)Cl	inactive	inactive
O=C(NC(=O)c1cc(F)c(F)cc1Cl)Nc1cc(F)ccc1N1CCC(C(=O)O)CC1	inactive	inactive
CCCSP(=S)(OCC)Oc1ccc(Cl)cc1Cl (centres undefined)	inactive	inactive
CC(C)CCCCCCCOC(=O)c1ccccc1C(=O)OCCCCCCCC(C)C	inactive	inactive
O=C(O)C1(c2ccc3c(c2)OC[C@H](Cc2ccc(-c4ccccc4)cc2)[C@H]3O)CCCC1	inactive	inactive
C[C@@H]1CC[C@@]2(OC1)O[C@H]1[C@@H](O)[C@H]3[C@@H]4CC[C@H]5C[C@@H](O[C@@H]6O[C@H](CO)[C@H](O[C@@H]7O[C@H](CO)[C@@H](O)[C@H](O[C@@H]8OC[C@@H](O)[C@H](O)[C@H]8O)[C@H]7O[C@@H]7O[C@H](CO)[C@@H](O)[C@H](O[C@@H]8O[C@H](CO)[C@@H](O)[C@H](O)[C@H]8O)[C@H]7O)[C@H](O)[C@H]6O)[C@H](O)C[C@]5(C)[C@H]4CC[C@]3(C)[C@H]1[C@@H]2C	32.5 µM (active)	29 µM (active)
